Pf growth 48h = inhibits P. falciparum growth in the first generation, 48 h. actives 5.9% (n = 310,000). P. falciparum luciferase growth in erythrocytes, 48 h. Potency, µM (series often up to 28.7 µM), most hits filed as inhibitors
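Compounds are pin-transferred into medium, infected erythrocytes (2% hematocrit, 0.1% parasitemia final) are added, and plates sit one parasite generation at 37 C in 5% CO2. Detection reagent is then added and luminescence measured.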
Pf growth 96h = P. falciparum growth inhibition at 96 hour, primary screen for plastid delayed-death inhibitors. P. falciparum luciferase reporter growth, 96 h. Potency, µM (top dose mostly 28.7 µM), hits mostly inhibitors. AID 504834. actives 6.9% (n = 320,000)
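Parasite growth measured via integrated firefly luciferase reporter in P. falciparum. Infected erythrocytes at 2% hematocrit, 0.05% parasitemia final were treated 96 hours at 37 C under 5% CO2, and luminescence was read.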
Cycloheximide cs = counter-screen for Shiga toxin inhibitors: cycloheximide protein synthesis inhibition; cell reporter, cycloheximide protein synthesis inhibition counterscreen; max response, %; actives 12% (n = 300,000); AID 2314; in the data active = max response mostly above about 13%, no sharp cut-off; inactive = mostly below about 14%; also: read at 38.3 µM for the half of the compounds with a filed dose
Shiga toxin inh = blocks Shiga toxin action in Vero cells; Vero cells, Shiga toxin protein synthesis inhibition reporter; inhibition, % at 38.7 µM; actives 9.2% (n = 290,000); AID 2315; in the data active = inhibition mostly above about 28%, no sharp cut-off; inactive = mostly below about 43%
LmPK inhibitor = blocks Leishmania mexicana pyruvate kinase activity. Q27686. purified LmPK, Kinase-Glo ATP luminescence, 1 h. Potency, µM (top dose mostly 57.5 µM), hits mostly inhibitors. actives 0.37% (n = 290,000)
Target sequence (Q27686 whole entry, looked up): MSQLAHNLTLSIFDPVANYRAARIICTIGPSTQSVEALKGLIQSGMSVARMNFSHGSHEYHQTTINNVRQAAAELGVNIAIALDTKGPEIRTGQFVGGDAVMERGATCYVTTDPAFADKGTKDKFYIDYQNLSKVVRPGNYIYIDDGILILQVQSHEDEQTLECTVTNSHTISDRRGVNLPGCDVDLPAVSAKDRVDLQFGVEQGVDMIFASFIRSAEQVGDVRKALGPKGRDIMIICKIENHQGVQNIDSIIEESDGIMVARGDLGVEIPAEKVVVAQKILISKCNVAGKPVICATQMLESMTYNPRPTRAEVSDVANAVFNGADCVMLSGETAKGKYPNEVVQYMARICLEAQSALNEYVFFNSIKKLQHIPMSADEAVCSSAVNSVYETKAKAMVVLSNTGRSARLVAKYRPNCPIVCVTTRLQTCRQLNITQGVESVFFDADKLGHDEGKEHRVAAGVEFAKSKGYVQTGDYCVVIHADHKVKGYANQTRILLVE
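Purified LmPK (0.1 nM) converted ADP (0.1 mM) to ATP with PEP (0.5 mM) in imidazole buffer pH 7.2 with KCl and MgCl2, 1 h at room temperature. ATP was read by Kinase-Glo luminescence; data normalized to uninhibited and no-enzyme controls.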
A number is an active result; - = inactive; ? = inconclusive; . = no result shown; [ ] = dose if it differs, or a comment. Compounds with a hit are over-represented: about 22% of the library has one in this group of screens. Unless noted, calls follow the shape of the dose curve; as a rule, active = well fitted inhibition curve with a large enough effect; inconclusive = small, poorly fitted or top-dose-only effect, or another doubt; inactive = no such curve, though single readings can be large or run the other way.

SMILES	Pf growth 48h	Pf growth 96h	Cycloheximide cs	Shiga toxin inh	LmPK inhibitor
Cc1cccc(NC(=O)c2ccc(C(=O)Nc3cccc(C)c3)nc2)c1	-	-	-	64.0	-
O=C(/C=C\c1ccccc1)Oc1cccc2cccnc12	?	5.9µM	21	-	-
Cc1cccc(NC(=O)CCNS(=O)(=O)c2cccc3nsnc23)c1	-	?	-	-	-
O=C(Nc1ccccc1Cl)c1ccccc1	-	-	30	148	-[11.5 µM]
O=C(C1CC1)N1CCc2cc(Br)cc(S(=O)(=O)NCc3ccc4c(c3)OCO4)c21	-	?	-	-	-
Nc1c(N(Cc2ccccc2)C(=O)COc2ccc(F)cc2)c(=O)[nH]c(=O)n1Cc1ccccc1	-	-	-	-	-
Cc1ccc(NS(=O)(=O)c2ccc(NC(=O)c3ccc(Br)o3)cc2)c(C)c1	?	-	-	-	-
COC(=O)C(C(=O)OC)C(c1ccccc1)C(C(=O)c1ccccc1)[N+](=O)[O-] (centres undefined)	-	-	-	-	-
CNC(=O)c1c(NC(=O)c2cccc(C)c2)sc2c1CCC2	-	-	32	71	-
O=[n+]1cc(-c2ccc(F)cc2)n([O-])c2c1CCC2	-	-	-	-	-
COc1ccc(-n2nc(C(=O)NCC(=O)Nc3cc(OC)c(OC)c(OC)c3)c3ccccc3c2=O)cc1	9.3µM	-	-	-	-
Cc1ccccc1-n1c(C)nnc1SCC(=O)N(C)C1CCS(=O)(=O)C1 (centres undefined)	-	-	-	-	-
COc1ccc(S(=O)(=O)N2c3ccccc3OCC2C)cc1 (centres undefined)	?	?	-	-	-
Nc1ccccc1Nc1cc(-c2ccccc2)nn1-c1ccccc1	-	?	18	-	-
Cc1ccc(NC(=O)C2=C(C(=O)O)CCCC2)cc1Br	-	?	-	-	-
Cc1ccc(-c2cc(C(=O)O)c3cc(Br)ccc3n2)o1	-	-	-	-	-
COc1cccc(=O)c2c(C)n(-c3cc(C)cc(C)c3)c(C)c12	3.3µM	2.6µM	-	-	-
COc1ccc(CCN2CC(C(=O)NCCc3ccccn3)CCC2=O)cc1 (centres undefined)	-	-	-	-	-
COc1cccc(/C=C/C(=O)c2c(O)cc(C)oc2=O)c1O	.	-	-	-	-
COc1ccc(C2=NOC(C(=O)Nc3cccc(O)c3)C2)cc1 (centres undefined)	-	5.22µM	-	-	-
N#Cc1cccc(S(=O)(=O)NCCOc2ccccc2F)c1	-	-	.	.	.
CN(C(=O)c1cc2ccccc2cc1O)C1CCCCC1	?	-	21.1	-	-
COc1ccc(CC(=O)Nc2ccccc2C(=O)NCCc2ccccc2)cc1	?	11.7µM	29.6	47.9	-
CCn1c(O)c(C=Nc2ccccc2)sc1=S	-	-[1.15 µM]	38	85	-
OCCC1CN(Cc2cnc(-c3ccccc3)s2)CCN1Cc1ccccc1 (centres undefined)	-	11.7µM	-	-	-
SMILES	Pf growth 48h	Pf growth 96h	Cycloheximide cs	Shiga toxin inh	LmPK inhibitor
COc1cc(OC)c2ccc(=O)oc2c1C(CC(=O)N1CCCC(C)C1)c1ccc2c(c1)OCO2 (centres undefined)	?	?	-	-	-
CC1(C)Oc2ccc3ccc(=O)oc3c2-c2cn[nH]c21	?	9.28µM	-	-	-
CCN(Cc1ccc(OC)c(F)c1)C(C)C(=O)Nc1ccc(S(=O)(=O)N2CCCC2)cc1 (centres undefined)	10µM	?	.	.	.
COc1cccc(-c2nn(Cc3ccccc3)cc2CO)c1	-	-	45.3	89.6	-
CN1CCN(NC(=O)c2cc(S(=O)(=O)N3CCOCC3)c(Cl)cc2Cl)CC1	-	-	-	-	-
Cc1cc(C(F)(F)F)c(C#N)c(SCC(=O)Nc2nc3ccccc3s2)n1	-	-	112	163	-
CCN(CC)c1ccc(-c2nnc(SCC(=O)N(CCOC)c3c(N)n(CC(C)C)c(=O)[nH]c3=O)o2)cc1	1.65µM	?	.	.	.
COc1ccccc1C(=O)NC(=O)COC(=O)c1cnc(C)cn1	-	-	.	.	.
O=C1N=C(N2C=CC(=C3C=CNC=C3)C=C2)/C(=C/N=NC(=O)c2ccccc2)S1	-	?	-	-	-
CCCOc1ccc(CNC(=O)Cn2ncc3ccccc32)cc1	-	-	34	59	-
CC(Oc1cccc(Cl)c1)C(=O)Nc1ccc(S(=O)(=O)N(C)C2CCN(C)CC2)cc1 (centres undefined)	9.28µM	?	.	.	.
CCOC(=O)Cc1csc(NC(=O)CC)n1	-	-	-	-	-
Cc1cc(OCC(=O)NCC(c2cccs2)N2CCOCC2)ccc1C(C)C (centres undefined)	?	13µM	.	.	.
O=C1C=C(Nc2ccccc2O)c2ccccc2C1=O	10µM	9.3µM	17	84	-
O=C(NNC(=S)NC1CCCCC1)c1ccccc1O	-	2.3µM	16	62	-
O=C(Cn1c(=O)c(=O)n(Cc2ccccc2)c2ccc(Cl)cc21)Nc1cccc(F)c1	-	13.1µM	-	-	-
COc1cccc(OC)c1C(=O)Nc1cc2c(cc1N1CCOCC1)n(C)c(=O)n2C	8.28µM	?	-	-	-
CCOC(=O)c1cncc(C#CCO)c1	-	-	-	-	-
Cc1ccc(C(=O)N2CCCC2)cc1Br	.	-	-	-	-
Cc1ccc(OCC(=O)Nc2ccon2)c([N+](=O)[O-])c1	-	-	42	84	-
CCOC(=O)c1cc2c(nc1N)CCCC2	-	-	-	-	-
CCOC(=O)c1[nH]c(C)c(C(=O)NCCc2ccc(OC)cc2)c1C	?	4.65µM	-	-	-
CC1(C)Cc2ccccc2-c2nc(NCCCO)[nH]c(=O)c21	-	-	-	-	-
O=C(O)/C=C/C(=O)N1N=C(c2ccco2)CC1c1ccco1 (centres undefined)	-	-	-	-	-
O=C(NCCN1CCCC1)c1ccc2c(c1)N(Cc1cccc(Cl)c1)C(=O)c1ccccc1S2(=O)=O	8.3µM	-	-	-	-
SMILES	Pf growth 48h	Pf growth 96h	Cycloheximide cs	Shiga toxin inh	LmPK inhibitor
Clc1ccc(C2=NN=C3COc4ccccc4N3C2)cc1	-	-	-	-	-
CC(C)(O)c1[nH]c2cc(C(F)(F)F)ccc2c1C(C)(C)O	-	-	-	37	-
Brc1ccc(-n2cnc(-c3ccccc3)c2)cc1	-	-	51.5	60.1	-
CCOc1ccc(N=Cc2c(O)c3ccccc3oc2=O)cc1	-	-	26.1	77.6	?
O=C(NCc1ccccc1F)c1ccc2c(c1)OCO2	.	-	-	-	-
O=C(c1ccc2c(c1)OCO2)N1CCN(c2ccccc2)CC1	?	.	-	-	-

High-throughput results (PubChem BioAssay)
